Data on ten compounds can be found in PubChem BioAssay (NCI).

Compounds without any hit were thinned out: in the full panel of roughly 79,000, 15% have a hit. Unmarked numbers belong to inactive results. Calls of active or inactive are those of the source. Cut-off read from the data, not from the text of the source: active = growth inhibition above about 70%; inactive = the rest.

Assay [1] is described as follows: NCI Yeast Anticancer Drug Screen. Data for the rad50 strain (AID 155).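 Note: 0% = growth of vehicle-only cultures of the same strain.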 To be noted: S. cerevisiae rad50 strain growth inhibition, stronger effect = higher value. In outline: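 Compounds were tested on a yeast strain with an engineered DNA damage repair alteration; the reported value is growth inhibition normalised to vehicle treatment.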
Assay [2] in a line: NCI Yeast Anticancer Drug Screen. Data for the mec2-1 strain (AID 157). To be noted: S. cerevisiae mec2-1 strain, stronger effect = higher value. In outline: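 Using mec2-1 yeast: add compound, measure growth, express inhibition versus vehicle-treated cultures.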
Assay [3] in a line: NCI Yeast Anticancer Drug Screen. Data for the sgs1 mgt1 strain (AID 161).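 Note: 0% = growth of cultures given vehicle only.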 As to conditions: S. cerevisiae sgs1 mgt1 strain, stronger effect = higher value. In outline:
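Growth of a repair-deficient yeast mutant was monitored after compound treatment and expressed as inhibition relative to vehicle-treated cultures.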

Assay [4] is described as follows: NCI Yeast Anticancer Drug Screen. Data for the cln2 rad14 strain (AID 165).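 Note: 0% = growth equal to vehicle treated cultures.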 As to conditions: S. cerevisiae cln2 rad14 strain, stronger effect = higher value. The procedure, abridged:
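Yeast strain cln2 rad14, bearing defects in cell cycle control and DNA repair, serves as the test system; values reflect growth inhibition compared with vehicle.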

Assay [5] can be described thus: NCI Yeast Anticancer Drug Screen. Data for the bub3 strain (AID 167). To be noted: S. cerevisiae bub3 mutant strain, stronger effect = higher value. The procedure, abridged:
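Growth of a checkpoint-deficient yeast mutant is measured after compound exposure. Values represent inhibition relative to vehicle.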

A short description of assay [6]: NCI Yeast Anticancer Drug Screen. Data for the mlh1 rad18 strain (AID 175). To be noted: S. cerevisiae mlh1 rad18 strain growth inhibition, stronger effect = higher value. The procedure, abridged: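 Steps: expose repair-defective yeast to compound; measure growth; express inhibition against vehicle-treated controls.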
Where [7] appears, read: at 5.0 µM (retest, dose inferred, filed as 0.5).
Where [8] appears, read: at 50.0 µM (retest, dose inferred, filed as 5.0).

As to `CCCCCCCCCCCCCCCCC#N`, the growth inhibition in assay [1] (setting [7]) was -6%; in assay [1] (setting [8]), -8%; in assay [1] (at 50.0 µM), 50.4%; in assay [2] (setting [7]), -2%; in assay [2] (setting [8]), -4%; in assay [2] (at 50.0 µM) it was -7.4%. Also, the growth inhibition in assay [3] (setting [7]) was 0%; in assay [3] (setting [8]), -4%; in assay [3] (at 50.0 µM), 52.1%; in assay [4] (setting [7]), 2%; in assay [4] (setting [8]), 0%; in assay [4] (at 50.0 µM), 16.2%. Further, the growth inhibition is -3% in assay [5] (setting [7]); -9% in assay [5] (setting [8]); 52.2% in assay [5] (at 50.0 µM); -5% in assay [6] (setting [7]); -5% in assay [6] (setting [8]); 24.1% in assay [6] (at 50.0 µM).
In the case of `O=[N+]([O-])c1ccccc1SCc1ccccc1`, the growth inhibition is 17% in assay [1] (setting [7]); 47% in assay [1] (setting [8]); 85.4% (active) in assay [1] (at 50.0 µM); -18% in assay [2] (setting [7]); 35% in assay [2] (setting [8]); 15.8% in assay [2] (at 50.0 µM). In addition, the growth inhibition is 16% in assay [3] (setting [7]); 49% in assay [3] (setting [8]); 54.7% in assay [3] (at 50.0 µM); 15% in assay [4] (setting [7]); 43% in assay [4] (setting [8]); 44% in assay [4] (at 50.0 µM). In addition, the growth inhibition is -1% in assay [5] (setting [7]); 79% (active) in assay [5] (setting [8]); 30.8% in assay [5] (at 50.0 µM); 13% in assay [6] (setting [7]); 74% (active) in assay [6] (setting [8]); 52.6% in assay [6] (at 50.0 µM).
With `CCNC(=O)NNc1ncnc2c1c(-c1ccc(Cl)cc1)cn2-c1ccc(C)cc1`, the growth inhibition was -10% in assay [1] (setting [7]); 98% (active) in assay [1] (setting [8]); 96.7% (active) in assay [1] (at 50.0 µM); -11% in assay [2] (setting [7]); 98% (active) in assay [2] (setting [8]); 97.7% (active) in assay [2] (at 50.0 µM). Besides, the growth inhibition in assay [3] (setting [7]) was 5%; in assay [3] (setting [8]) it was 99% (active); in assay [3] (at 50.0 µM), 98.3% (active); in assay [4] (setting [7]), 7%; in assay [4] (setting [8]), 97% (active); in assay [4] (at 50.0 µM) it was 96.5% (active). Further, the growth inhibition in assay [5] (setting [7]) was 0%; in assay [5] (setting [8]) it was 97% (active); in assay [5] (at 50.0 µM) it was 40%; in assay [6] (setting [7]) it was -17%; in assay [6] (setting [8]), 98% (active); in assay [6] (at 50.0 µM), 97.2% (active).
As for `CCCOc1cc(C(=O)OCCN(CC)CC)cc(OCCC)c1OCCC`, the growth inhibition was 6% in assay [1] (setting [7]); 29% in assay [1] (setting [8]); 36.9% in assay [1] (at 50.0 µM); 6% in assay [2] (setting [7]); 19% in assay [2] (setting [8]); 15.8% in assay [2] (at 50.0 µM). For the same compound, the growth inhibition was 4% in assay [3] (setting [7]); 43% in assay [3] (setting [8]); 44.8% in assay [3] (at 50.0 µM); 8% in assay [4] (setting [7]); 13% in assay [4] (setting [8]); 15.1% in assay [4] (at 50.0 µM). Also, the growth inhibition is -21% in assay [5] (setting [7]); 12% in assay [5] (setting [8]); 23% in assay [5] (at 50.0 µM); 0% in assay [6] (setting [7]); 41% in assay [6] (setting [8]); 61.8% in assay [6] (at 50.0 µM).
As to `C/C(=C\N1CCN(c2ccc(Cl)cc2)C(C)C1)C(=O)c1ccccc1` (stereo not given), the growth inhibition in assay [1] (setting [7]) is 7%; in assay [1] (setting [8]), 89% (active); in assay [1] (at 50.0 µM) it was 52.9%; in assay [2] (setting [7]), 4%; in assay [2] (setting [8]) it was 92% (active); in assay [2] (at 50.0 µM), 30.7%. For the same compound, the growth inhibition in assay [3] (setting [7]) was 15%; in assay [3] (setting [8]) it was 89% (active); in assay [3] (at 50.0 µM), 79.8% (active); in assay [4] (setting [7]) it was -2%; in assay [4] (setting [8]), 86% (active); in assay [4] (at 50.0 µM) it was 27.8%. For the same compound, the growth inhibition in assay [5] (setting [7]) is -1%; in assay [5] (setting [8]), 92% (active); in assay [5] (at 50.0 µM) it was 24.9%; in assay [6] (setting [7]), 4%; in assay [6] (setting [8]) it was 87% (active); in assay [6] (at 50.0 µM), 57.3%.
`NC(=Nc1cc2ccccc2c2ccccc12)Nc1cc2ccccc2c2ccccc12`: the growth inhibition in assay [1] (setting [7]) was 87% (active); in assay [1] (setting [8]), 97% (active); in assay [1] (at 50.0 µM), 85.8% (active); in assay [2] (setting [7]) it was 91% (active); in assay [2] (setting [8]), 99% (active); in assay [2] (at 50.0 µM), 77.2% (active). The growth inhibition in assay [3] (setting [7]) is 89% (active); in assay [3] (setting [8]), 99% (active); in assay [3] (at 50.0 µM) it was 95.3% (active); in assay [4] (setting [7]), 45%; in assay [4] (setting [8]), 96% (active); in assay [4] (at 50.0 µM), 95% (active). The growth inhibition is 35% in assay [5] (setting [7]); 97% (active) in assay [5] (setting [8]); 97.7% (active) in assay [5] (at 50.0 µM); 97% (active) in assay [6] (setting [7]); 97% (active) in assay [6] (setting [8]); 97.5% (active) in assay [6] (at 50.0 µM).
Take `CSC(=Nc1ccccc1)NC(=O)Nc1ccc(Cl)cc1`: the growth inhibition in assay [1] (setting [7]) was -8%; in assay [1] (setting [8]) it was -11%; in assay [1] (at 50.0 µM), -1.45%; in assay [2] (setting [7]), 5%; in assay [2] (setting [8]) it was -15%; in assay [2] (at 50.0 µM), 5%. The growth inhibition in assay [3] (setting [7]) is -34%; in assay [3] (setting [8]), -17%; in assay [3] (at 50.0 µM), -2.1%; in assay [4] (setting [7]), -18%; in assay [4] (setting [8]) it was -17%; in assay [4] (at 50.0 µM) it was -31.2%. Besides, the growth inhibition is -22% in assay [5] (setting [7]); -4% in assay [5] (setting [8]); 2.55% in assay [5] (at 50.0 µM); -7% in assay [6] (setting [7]); -5% in assay [6] (setting [8]); 3.15% in assay [6] (at 50.0 µM).
On to `O=c1[nH]cc(F)c(=O)n1C1CCCCO1` (stereo not given), for which the growth inhibition is 30% in assay [1] (setting [7]); 41% in assay [1] (setting [8]); 46% in assay [1] (at 50.0 µM); 16% in assay [2] (setting [7]); 34% in assay [2] (setting [8]); 49.5% in assay [2] (at 50.0 µM). Besides, the growth inhibition in assay [3] (setting [7]) was 46%; in assay [3] (setting [8]), 72% (active); in assay [3] (at 50.0 µM), 71% (active); in assay [4] (setting [7]) it was 46%; in assay [4] (setting [8]), 49%; in assay [4] (at 50.0 µM), 12.2%. In addition, the growth inhibition was 42% in assay [5] (setting [7]); 59% in assay [5] (setting [8]); 34.5% in assay [5] (at 50.0 µM); 23% in assay [6] (setting [7]); 35% in assay [6] (setting [8]); 6.85% in assay [6] (at 50.0 µM).
Turning to `Cc1ccc2nc(-c3ccc(N)cc3)sc2c1`, the growth inhibition was 9% in assay [1] (setting [7]); 42% in assay [1] (setting [8]); 75% (active) in assay [1] (at 50.0 µM); -2% in assay [2] (setting [7]); 8% in assay [2] (setting [8]); 34.5% in assay [2] (at 50.0 µM). The growth inhibition in assay [3] (setting [7]) is -2%; in assay [3] (setting [8]), 7%; in assay [3] (at 50.0 µM), 43.9%; in assay [4] (setting [7]), -8%; in assay [4] (setting [8]), -6%; in assay [4] (at 50.0 µM), 15%. Besides, the growth inhibition in assay [5] (setting [7]) was 14%; in assay [5] (setting [8]), 68%; in assay [5] (at 50.0 µM) it was 72.5% (active); in assay [6] (setting [7]) it was -1%; in assay [6] (setting [8]), 19%; in assay [6] (at 50.0 µM) it was 41.3%.
Turning to `COc1cc2c(cc1C(C)C)CCC1C(C)(C#N)CCCC21C` (stereo not given), the growth inhibition in assay [1] (setting [7]) was -6%; in assay [1] (setting [8]), -21%; in assay [1] (at 50.0 µM), 34.4%; in assay [2] (setting [7]), 3%; in assay [2] (setting [8]) it was -11%; in assay [2] (at 50.0 µM), 46.5%. The growth inhibition in assay [3] (setting [7]) is -11%; in assay [3] (setting [8]) it was -29%; in assay [3] (at 50.0 µM) it was 47.5%; in assay [4] (setting [7]), 1%; in assay [4] (setting [8]), -22%; in assay [4] (at 50.0 µM) it was 80.1% (active). Moreover, the growth inhibition is 0% in assay [5] (setting [7]); -10% in assay [5] (setting [8]); 45.1% in assay [5] (at 50.0 µM); -3% in assay [6] (setting [7]); -29% in assay [6] (setting [8]); 88.8% (active) in assay [6] (at 50.0 µM).
